Test results taken from PubChem BioAssay AID504734 (The Scripps Research Institute Molecular Screening Center, 2011).
In all, about 340,000 compounds went through this assay and about 730 (0.21%) were called active.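 How the source made its calls: active means inhibition above the mean over all tested compounds plus 3 SD (cut at about 21% in these data); inactive means the rest.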 Many of the other results were omitted from the sample, so actives are more common in it than they were.

Target: Toll-like receptor 9 (Homo sapiens) + Myeloid differentiation primary response protein MyD88 (Homo sapiens) (UniProt Q9NR96+Q99836)
Assay: disruptors of TLR9 binding to MyD88 – cell-based, CHO, BLA complementation, fluorescence, primary screen (AID 504734);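 further: 0% = DMSO only wells and 100% = clavulanate BLA inhibitor control wells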
Settings: CHO BLA complementation TLR9-MyD88, CCF4 FRET ratio; at 4.98 µM; stronger effect = higher value

Chain of Toll-like receptor 9 (Homo sapiens) + Myeloid differentiation primary response protein MyD88 (Homo sapiens) (Q99836 whole entry, looked up): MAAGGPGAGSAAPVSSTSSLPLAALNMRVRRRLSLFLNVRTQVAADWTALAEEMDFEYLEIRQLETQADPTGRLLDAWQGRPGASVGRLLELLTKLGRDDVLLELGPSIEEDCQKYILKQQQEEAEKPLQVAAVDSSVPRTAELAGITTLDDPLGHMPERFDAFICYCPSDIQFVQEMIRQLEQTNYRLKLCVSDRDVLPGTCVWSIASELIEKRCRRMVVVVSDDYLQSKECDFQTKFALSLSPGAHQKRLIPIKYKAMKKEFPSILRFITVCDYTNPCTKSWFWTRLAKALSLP
Chain of Toll-like receptor 9 (Homo sapiens) + Myeloid differentiation primary response protein MyD88 (Homo sapiens) (Q9NR96 whole entry, looked up): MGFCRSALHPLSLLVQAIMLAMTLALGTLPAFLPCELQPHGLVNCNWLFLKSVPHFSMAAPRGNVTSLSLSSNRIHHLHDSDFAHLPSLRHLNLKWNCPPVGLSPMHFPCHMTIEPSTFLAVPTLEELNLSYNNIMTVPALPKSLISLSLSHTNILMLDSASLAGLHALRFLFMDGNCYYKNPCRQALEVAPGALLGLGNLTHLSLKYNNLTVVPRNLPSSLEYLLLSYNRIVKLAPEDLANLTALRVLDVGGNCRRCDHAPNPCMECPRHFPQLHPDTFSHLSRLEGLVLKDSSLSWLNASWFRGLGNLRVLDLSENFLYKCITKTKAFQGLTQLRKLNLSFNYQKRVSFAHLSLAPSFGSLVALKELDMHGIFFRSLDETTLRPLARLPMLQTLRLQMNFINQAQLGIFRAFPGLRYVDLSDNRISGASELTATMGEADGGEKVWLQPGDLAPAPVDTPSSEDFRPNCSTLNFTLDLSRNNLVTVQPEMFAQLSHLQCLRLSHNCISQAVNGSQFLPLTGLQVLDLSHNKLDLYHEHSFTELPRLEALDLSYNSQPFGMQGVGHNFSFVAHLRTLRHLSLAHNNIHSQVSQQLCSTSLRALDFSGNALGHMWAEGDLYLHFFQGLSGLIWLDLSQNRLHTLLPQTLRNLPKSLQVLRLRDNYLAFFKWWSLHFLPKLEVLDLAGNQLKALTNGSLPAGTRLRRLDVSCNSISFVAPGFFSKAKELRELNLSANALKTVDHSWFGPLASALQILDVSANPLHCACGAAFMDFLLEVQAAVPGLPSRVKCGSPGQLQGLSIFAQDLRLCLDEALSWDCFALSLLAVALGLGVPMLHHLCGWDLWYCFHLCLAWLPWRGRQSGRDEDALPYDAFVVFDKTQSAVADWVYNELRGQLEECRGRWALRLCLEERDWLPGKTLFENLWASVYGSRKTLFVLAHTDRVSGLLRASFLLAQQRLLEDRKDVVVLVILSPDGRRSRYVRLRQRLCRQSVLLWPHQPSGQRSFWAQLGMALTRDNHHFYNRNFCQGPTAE

| SMILES | inhibition |
| --- | --- |
| O=C(O)/C=C/c1ccc(S(=O)(=O)N2CCCCCC2)cc1 | -16.4% (inactive) |
| CN1CN(C)c2ccc([N+](=O)[O-])c3cccc1c23 | -8.31% (inactive) |
| CC1(c2cccc(Br)c2)NC(=O)N(CC(=O)NCCC2=CCCCC2)C1=O (centres undefined) | 3.69% (inactive) |
| NS(=O)(=O)c1ccc(NC(=O)COC(=O)c2ccco2)cc1 | -0.62% (inactive) |
| COc1ccc(CN2C[C@H]3CON(C)[C@H]3C[C@H]2c2ccc(-c3cccc(F)c3)cc2)cc1 | 4.13% (inactive) |
| C[N+](C)(C)CCNC(=O)c1cc[n+](Cc2ccccc2)c(/C=N/O)c1 | 22.8% (active) |
| Cc1cc2c3ccccc3[nH]c(=O)n2n1 | 1.06% (inactive) |
| CCN1CCCC1CNC(=O)c1ccc2c(c1)NC(=O)/C(=C\c1ccccc1F)S2 (centres undefined) | 5.07% (inactive) |
| COc1ccc(S(=O)(=O)N(C)C[C@H]2OCc3cnnn3CCCC(=O)N([C@H](C)CO)C[C@H]2C)cc1 | -12.9% (inactive) |
| CC1CC(C)CN(S(=O)(=O)c2cccc(C(=O)N3C(=O)c4cccc(N)c4C3=O)c2)C1 (centres undefined) | -15.2% (inactive) |
| COc1cccc(C=CC(=O)C=CC=Cc2ccccc2)c1 | -5.47% (inactive) |
| Cc1cc(C)nc(SCc2ccccc2C#N)n1 | 23.9% (active) |
| O=C(c1c(Cl)nc2sccn12)N1CCCc2ccccc21 | -2.96% (inactive) |
| Cc1ccc2cccc([N+](=O)[O-])c2n1 | 4.24% (inactive) |
| COc1ccc(S(=O)(=O)N2CCCCC2)cc1C(=O)NC1CCS(=O)(=O)C1 (centres undefined) | -5.76% (inactive) |
| CC1(C)OC(=O)C2=C(CC(c3ccccc3)OC2CCc2ccccc2)O1 (centres undefined) | -19.4% (inactive) |
| S=C(NN=Cc1ccccn1)Nc1ccccn1 | 10.2% (inactive) |
| CC1CN(Cc2ccccc2)C(=S)NC1=O (centres undefined) | -6.13% (inactive) |
| COc1cc(/C=C2\CCCc3c2nc2ccccc2c3C(=O)O)cc(Cl)c1O | -7.09% (inactive) |
| Cc1cc(C)nc(SCc2cn3c(C)cc(C)nc3n2)n1 | -17% (inactive) |
| CCOC(=O)C(C(=O)c1ccccc1)C(c1ccccc1)c1nccc2ccccc12 (centres undefined) | -3.27% (inactive) |
| COc1ccc(NC(=O)CCCOc2ccc(C(C)=O)cc2)cc1S(=O)(=O)N1CCCCC1 | -6.11% (inactive) |
| O=C(Nc1ccccc1Cl)/C(Cl)=C(\Cl)S(=O)c1ccccc1 (centres undefined) | 23.8% (active) |
| C[C@@H]1CN([C@@H](C)CO)S(=O)(=O)c2ccc(-c3ccc(C(=O)N(C)C)cc3)cc2O[C@@H]1CN(C)Cc1ccccc1C(=O)O | -6.78% (inactive) |

| SMILES | inhibition |
| --- | --- |
| COc1ccc(-c2nn(-c3ccccc3)cc2/C=N/Nc2ccccn2)cc1OC | 27.6% (active) |
| CN1CCN(c2ccc(NC(=O)c3ccc4c(c3)[nH]c(=O)n4Cc3ccc(F)cc3)cc2)CC1 | 5.07% (inactive) |
| Cc1cccc(S(=O)(=O)N(C)C[C@@H]2OCc3cnnn3CCCC(=O)N([C@H](C)CO)C[C@@H]2C)c1 | -11.3% (inactive) |
| C[C@H]1CN([C@@H](C)CO)C(=O)CCCn2nncc2CO[C@@H]1CN(C)Cc1ccc(Oc2ccccc2)cc1 | 0.54% (inactive) |
| CN(c1ccccc1)S(=O)(=O)c1ccc(C(=O)NCc2cccnc2)cc1 | 7.85% (inactive) |
| CN1CCN(c2ccncc2S(=O)(=O)N2CCCC2)CC1 | 3.95% (inactive) |
| CC1(C)CN(Cc2cccnc2)C(=O)[C@H]1CC(=O)Nc1ccc(Br)cc1 | -3.44% (inactive) |
| COc1cc2[nH]c(O)c(C=O)c2cc1OC | -8.58% (inactive) |
| Cc1ccccc1C#CC1=CC(=O)CC(C)(C)C1 | 4.4% (inactive) |
| COc1ccc(/C=C/C(=O)OCC(=O)NC2CCCCCC2)cc1OC | -1.25% (inactive) |
| O=C(CNC(=O)c1ccc(-c2ccccc2)cc1)OCc1ccc(Cl)cc1 | -3.72% (inactive) |
| CCN1C(=O)[C@H]2[C@@H](c3ccc(C(F)(F)F)cc3)N[C@]3(CCCN(Cc4ccc(Br)cc4)C3=O)[C@H]2C1=O | 5.46% (inactive) |
| COc1ccccc1C1CCN(c2ccc([N+](=O)[O-])cn2)CC1 | -2.92% (inactive) |
| CC(=O)c1ccccc1NC(=O)COC(=O)C1COc2ccccc2O1 (centres undefined) | 2.77% (inactive) |
| Cc1cc([N+](=O)[O-])ccc1NCc1cccc([N+](=O)[O-])c1 | -1.82% (inactive) |
| O=C(COC(=O)c1c2c(nc3ccccc13)/C(=C\c1cccs1)CCC2)Nc1ccccc1Cl | 22% (active) |
| CCCCCCNC(=O)O[C@]12C[C@@H](C(=O)OC)[C@@H](C(=O)OC)C[C@@]1(O)CN(S(=O)(=O)c1ccc(C)cc1)C2 | -7.21% (inactive) |
| Cc1ccc(S(=O)(=O)N2CCOCC2)cc1NC(=O)c1ccncc1 | -10.3% (inactive) |
| O=[N+]([O-])c1ccc(C(S(=O)(=O)Cc2ccccc2)S(=O)(=O)Cc2ccccc2)cc1 | 2.65% (inactive) |
| CCCCCCN1C[C@@H](O)[C@H](n2cc(COC(=O)c3ccccc3)nn2)C[C@@H]1c1ccc(Cl)cc1 | -2.39% (inactive) |
| CCOc1ccc(C2=CC(c3ccccc3)n3ncnc3N2)cc1 (centres undefined) | 33.7% (active) |
| O=C(CNC(=O)OCc1ccccc1)Oc1cc2oc(=O)cc(-c3ccccc3)c2cc1Cl | 27.3% (active) |
| CN=c1scc(-c2cc(OC)ccc2OC)n1/N=C/c1c(C)[nH]c2ccccc12 | 6.42% (inactive) |
| CCN(CC(=O)Nc1ccc(NC(C)=O)cc1)C(=O)C1CC(=O)N(c2ccc3c(c2)OCCO3)C1 (centres undefined) | -3.12% (inactive) |

| SMILES | inhibition |
| --- | --- |
| O=C(COC(=O)/C=C/c1cccs1)NC1CCCCC1 | 2.5% (inactive) |
| COc1ccc(/C=C2\SC(=S)N(CCC(=O)N3CCOCC3)C2=O)cc1OC | -12.7% (inactive) |
| COc1ccc([C@H]2C[C@@H](n3cc(COC(=O)c4ccccc4)nn3)[C@H](O)CN2C(=O)c2cccs2)cc1 | -6.05% (inactive) |
| O=C(/C=C(O)/C=C/c1ccc(O)cc1)/C=C/c1ccc(O)cc1 | 42% (active) |
| COc1ccccc1CSc1ncc(-c2ccc([N+](=O)[O-])cc2)[nH]1 | 21.5% (active) |
| Cc1cc2oc(=O)cc(CN3CCN(Cc4ccccc4)CC3)c2cc1C | -18.4% (inactive) |
| Cc1cccc(NC(=O)c2nc(S(=O)(=O)Cc3ccccc3)ncc2Cl)c1 | 48.7% (active) |
| Cc1nc2ccccn2c(=O)c1NC(=O)c1ccc(Br)o1 | -8.57% (inactive) |
| COc1ccc(-c2nc3cc(C)ccn3c2NC2CCCCC2)cc1SC1CCCCC1 | -0.33% (inactive) |
| Cc1cc(C)cc(OCC(=O)NNC(=O)CCN2C(=O)c3ccccc3C2=O)c1 | -3.37% (inactive) |
| O=C(COC(=O)c1cncc(Br)c1)Nc1ccc(S(=O)(=O)N2CCOCC2)cc1 | -5.67% (inactive) |
| CN(Cc1ccccc1)C(=O)c1cccc(C(=O)N(C)Cc2ccccc2)c1 | -10.2% (inactive) |
| COc1ccc(-c2nc3cnccn3c2NC(C)(C)CC(C)(C)C)cc1O | -0.94% (inactive) |
| CCCc1cc(=O)oc2c(C)c(OCC(=O)Nc3ccccn3)ccc12 | 6.85% (inactive) |
| Cc1cc(C)cc(NC(=O)CCN2C(=O)c3ccccc3C2=O)c1 | -4.31% (inactive) |
| O=C(Cc1ccc([N+](=O)[O-])cc1)NCCS(=O)(=O)N1CCN(c2ccccc2)CC1 | 12.1% (inactive) |
| CCN(CC)C(=O)c1sc2nc(-c3ccccc3)ccc2c1N | 1.41% (inactive) |
| Nc1nnc(SCC(=O)Nc2ccc3nc(SCC(=O)Nc4ccccc4)sc3c2)s1 | 0.67% (inactive) |
| COCOCCn1cc(CN2CCS(=O)(=O)N(Cc3ccc(-c4ccc(OC)cc4)cc3)C(CC(C)C)C2=O)nn1 (centres undefined) | -1.5% (inactive) |
| Cc1nc2cc(NC(=O)Nc3cccc(F)c3)ccc2n1C | 4.9% (inactive) |
| Cc1cc(OCC(=O)Nc2nccs2)c2c(C)c(C)c(=O)oc2c1 | -3.81% (inactive) |
| CS(=O)(=O)c1sc2nc(-c3ccccc3)cc(-c3ccccc3)c2c1N | 21.5% (active) |
| O=C(O)c1ccccc1Cc1ccc(F)c2ccccc12 | 0.89% (inactive) |
| Cc1ccc(C(=O)OCC(=O)NC2CCCCCCC2)cc1C | -1.15% (inactive) |

| SMILES | inhibition |
| --- | --- |
| COc1ccc(-c2nn(-c3ccccc3)cc2C(=O)Nc2nccs2)cc1OC | 7.8% (inactive) |
| CCN(CC)C(=O)C1=C(C)N(Cc2ccc(OC)cc2)C(=O)C(CC(=O)NCc2ccco2)C1 (centres undefined) | 7.39% (inactive) |
| N#CCCN(C(=S)Nc1ccc(Cl)c(Cl)c1)C1CCCCC1 | 11.8% (inactive) |
| CCN(CC)C(=O)C1=C(C)N(Cc2ccc(OC)cc2)C(=O)C(CC(=O)NCCCCc2ccccc2)C1 (centres undefined) | -3.92% (inactive) |
| COc1ccc(-c2ccc(Nc3ccc(S(=O)(=O)N4CCCC4)cc3)nn2)cc1OC | -1.95% (inactive) |
| CC(=O)Nc1ccc(SCC(=O)NC(=O)c2ccc(Cl)cc2)cc1 | -11.6% (inactive) |
| C[C@H](CO)N1C[C@H](C)[C@@H](CN(C)C(=O)C2CCCCC2)OCc2cnnn2CCCC1=O | 1.13% (inactive) |
| CCN(CC)C(=O)C(C)N1c2cccc3cccc(c23)S1(=O)=O (centres undefined) | 4.23% (inactive) |
| Cc1noc(C)c1NC(=O)N(C)C[C@@H]1Oc2cc(Br)ccc2S(=O)(=O)N([C@@H](C)CO)C[C@H]1C | 6.19% (inactive) |
| C[C@@H]1CN([C@@H](C)CO)C(=O)c2c(c3ccccc3n2C)-c2ccccc2CO[C@H]1CN(C)C(=O)C1CC1 | -4% (inactive) |
| C[C@H]1CN([C@@H](C)CO)S(=O)(=O)c2ccc(Br)cc2O[C@H]1CN(C)C(=O)c1cnccn1 | 5.72% (inactive) |
| Cn1cnnc1SCc1nnc(-c2ccccc2Br)o1 | -5.92% (inactive) |
| Nc1cc(C(=O)N2CCN(c3ccccc3Cl)CC2)ccc1N1CC2CC(C1)c1cccc(=O)n1C2 (centres undefined) | -8.79% (inactive) |
| Cc1ccc(S(=O)(=O)N2CCCCC2)cc1NC(=O)CCNC(=O)c1ccccc1Cl | -7.91% (inactive) |
| COCCCn1c(C(=O)NC2CCCCC2)cc2c(=O)n3cccc(C)c3nc21 | -12.6% (inactive) |
| NC1=CC(=O)C(=O)c2cccnc21 | -3.3% (inactive) |
| O=C1c2cccc3c([N+](=O)[O-])ccc(c23)C(=O)N1CC1CCCO1 (centres undefined) | 56.9% (active) |
| O=C(Nc1ccc2ccccc2c1)Nc1ccc2snnc2c1 | 22.2% (active) |
| Nc1cccc(-c2cc(-c3ccccc3)nc(-c3cccc(N)c3)n2)c1 | 4.91% (inactive) |
| C=CCN1CCN(c2ccncc2S(=O)(=O)N2CCN(C)CC2)CC1 | 9.55% (inactive) |
| O=C(O)C1CCCN1c1nc(Cl)ccc1[N+](=O)[O-] (centres undefined) | -12.8% (inactive) |
| Cc1cc2oc3ccc(NCCC4CCCN4C)cc3c(=O)c2cc1C (centres undefined) | 24.9% (active) |
